Source: PubChem BioAssay AID686971 (National Center for Advancing Translational Sciences (NCATS), 2013)
Hit rate of the full screen: of about 360,000 compounds, about 7,500 (2.1%) were called active. Entries that show only a call come without a potency. Inconclusive results (about 8%) are left out. The call rests on the fitted dose curve; in most records, active means well fitted cell-killing curve with a large enough effect; inconclusive means small, poorly fitted or top-dose-only effect, or effect the other way, or another doubt; inactive means no such curve, though single readings can be large or run the other way. Only a selection was taken, and actives are over-represented in it overall.

Assay: qHTS for induction of synthetic lethality in tumor cells producing 2HG: qHTS for the HT-1080-IDH1KD cell line
Details: HT-1080 IDH1 knockdown viability, ATP luminescence, 48 h; series mostly up to 46.1 µM
Summary of the method: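 After a 2 h attachment period, IDH1KD HT-1080 cells took pin-transferred compound for 48 h at 37 °C; ATP-based luminescence after 10 min room-temperature reagent incubation reported viability.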
Potency means the concentration at half of the fitted maximal effect.

Compound	Potency
COc1ccc(-c2[nH]ncc2CN(C)Cc2c(C)n[nH]c2C)c(OC)c1	inactive
CCc1ccccc1NC(=O)CSc1nnc([C@@H](NC(=O)OC(C)(C)C)C(C)CC)o1 (stereo not given in full)	inactive
O=S(=O)([N-]c1nc2ccccc2nc1-[n+]1ccc(Cc2ccccc2)cc1)c1ccc(Br)s1	20.6 µM (active)
CCOCCCn1c(NN)nc2ccccc2c1=O	inactive
CN1CN(C)c2ccc([N+](=O)[O-])c3cccc1c23	inactive
CC(=O)N1CCN(Cc2cc(=O)oc3cc(C)ccc23)CC1	inactive
CC(C)Cc1ccc(-c2cc3nc(NCc4cccc(Cl)c4)ccn3n2)cc1	20.6 µM (active)
Cc1ccc(Cl)cc1NC(=S)N(CCN(C)C)Cc1cccs1	inactive
Brc1ccc2c(c1)[C@H]1OCC[C@H]1[C@@H](c1cccs1)N2	9.2 µM (active)
CCC(C)C(CO)NC(=O)/C=C/[C@H]1O[C@@H](n2cnc3c(NC(=O)c4ccccc4)ncnc32)[C@H](O)[C@@H]1O (stereo not given in full)	inactive
COC(=O)C1=C(Nc2ccc(C)cc2)C=C(C)C(C(=O)OC)C1c1ccc(F)cc1 (stereo not given)	11.2 µM (active)
CC1(C(=O)NCc2ccc(F)c(F)c2)Cc2c(-c3ccc4c(c3)OCO4)ccnc2O1 (stereo not given)	4.61 µM (active)
Cc1cccc(C)c1NC(=O)C(c1cccc2ccccc12)n1c(=O)c(-c2ccco2)nc2ccccc21 (stereo not given)	inactive
COC(=O)[C@]12CCCCC=C1N(Cc1ccccc1)C(=O)[C@H](CC(=O)NCc1ccc(C)o1)C2	inactive
O[C@@H]1C[C@H](c2ccccc2)N(Cc2cccs2)C[C@H]1n1cc(C2CC2)nn1	inactive
O=C1COc2ccc(S(=O)(=O)Nc3ccc(OC(F)(F)F)cc3)cc2N1	inactive
Nc1ccccc1-c1nc2ccncc2[nH]1	inactive
C[C@H](CO)N1C[C@H](C)[C@@H](CN(C)C(=O)c2cnccn2)Oc2ncc(Br)cc2C1=O	inactive
COc1cc(C(=O)N2CCOC23CCN(Cc2ccccc2)CC3)cc(OC)c1OC	inactive
CCNC(=O)C1CCCN(C(=O)c2ccc(OC)cc2OC)CC1 (stereo not given)	inactive
O=C(CCC(=O)N/N=C/c1ccc(Br)o1)N/N=C/c1ccc(Br)o1	inactive
C[C@H](CO)N1C[C@H](C)[C@@H](CN(C)C(=O)c2cccc(F)c2)Oc2cc(-c3cncnc3)ccc2S1(=O)=O	inactive
COc1ccccc1N1CCN(C(=O)c2c(-c3c(Cl)cccc3Cl)noc2C)CC1	inactive
COc1cccc(OCC(=O)NCCS(=O)(=O)N2CCN(c3ccccc3)CC2)c1	inactive

Compound	Potency
COc1cccc(C(=O)Nc2ccc3nc4n(c(=O)c3c2)CCCCC4)c1	inactive
CCCOc1ccccc1C1CC(=O)Nc2cc3c(cc21)OCO3 (stereo not given)	1.84 µM (active)
Nc1cccc(-c2cncc(N3CCN(Cc4ccccn4)CC3)n2)c1	inactive
Cc1cc(C)n2c(Nc3c(C)cccc3C)c(CCc3ccccc3)nc2n1	inactive
COc1ccc(CNC(=O)CCn2cccc2)cc1	inactive
O=C(Cc1c(O)c2ccccc2[nH]c1=O)NCc1ccccc1	inactive
CCCCNC(=O)C[C@@H]1C[C@@]2(C(=O)OC)CC(C)(C)CC=C2N(Cc2ccco2)C1=O	inactive
Cc1onc(-c2c(Cl)cccc2Cl)c1C(=O)NNC(=O)c1c(-c2c(Cl)cccc2Cl)noc1C	inactive
O=C(Nc1ccc(OC(F)(F)F)cc1)c1ccc2c(c1)no[n+]2[O-]	11.6 µM (active)
Cc1ccccc1-c1nc(NC(C)C)nc2cc(-c3ccccc3)sc12	inactive
OC[C@@H]1CN(Cc2ccc3c(c2)OCO3)C[C@H](n2cnc3c(NCc4ccco4)ncnc32)O1	inactive
O=C(COc1ccc(S(=O)(=O)Nc2cccc(C(F)(F)F)c2)cc1)N1CCOCC1	inactive
Cc1ccccc1OCC(=O)Nc1ccc(N2CCN(C(=O)C(C)C)CC2)c(Cl)c1	13 µM (active)
COc1ccc2c(c1)c(=Cc1ccc(N(C)C)cc1)c1cc(-c3ccccc3)[n+](C)n12	5.17 µM (active)
Cc1ccc(S(=O)(=O)N[C@H]2CCC[C@@H]2O)cc1	inactive
COc1ccc(NC(=O)CCCOc2ccc(C(C)=O)cc2)cc1S(=O)(=O)N1CCCCC1	inactive
CCCc1cc(=O)[nH]c(SCC(=O)c2c(N)n(CC(C)C)c(=O)n(C)c2=O)n1	3.26 µM (active)
O=C1c2ccccc2C(c2nc3ccccc3[nH]2)N1c1ccccc1 (stereo not given)	inactive
Cc1ccccc1Nc1nc(-c2cccnc2)cs1	inactive
COc1cc(OC)cc(C(=O)N[C@H](C(=O)NNC(=O)c2ccc(Br)cc2)C(C)C)c1	inactive
O=C(c1cccc([N+](=O)[O-])c1)N1CCN(Cc2ccccc2)CC1	inactive
Cc1cc(C)cc(C(=O)NCCN2CCOCC2)c1	inactive
Nc1nonc1-n1nnc(C(=O)N/N=C\c2ccncc2)c1CN1CCCCC1	inactive
CCCCCCn1c(SCC(=O)c2ccccc2)nc2c1c(=O)[nH]c(=O)n2C	inactive

Compound	Potency
CCN(CC)CCn1cnc2c1c(=O)[nH]c(=O)n2Cc1ccccc1	inactive
COC(=O)c1ccc2c(c1)S(=O)(=O)NC2C (stereo not given)	inactive
O=C(Nc1ccc(F)cc1)Nc1nnc([C@H]2C[C@H](O)[C@@H](CO)O2)s1	inactive
CC(=O)OC[C@@H]1CN(Cc2ccccc2)C[C@H](n2cnc3c(NCc4ccco4)ncnc32)O1	inactive
N#C/C(=C(/O)COC(=O)COc1ccc(Cl)cc1)c1nc2ccccc2[nH]1	inactive
CC1(C(=O)NS(=O)(=O)c2ccccc2)CCN1C(=O)C1CCCCC1 (stereo not given)	inactive
O=[N+]([O-])c1ccc(N2CCOCC2)cc1	inactive
COc1ccc(S(=O)(=O)NCCCc2ccccc2)cc1	inactive
CSc1nnc(NC(=O)c2nc(S(=O)(=O)Cc3ccc(C)cc3)ncc2Cl)s1	6.51 µM (active)
COc1ccccc1CNc1nc(Nc2ccccc2Cl)c2sccc2n1	inactive
CC(=O)Nc1ccc(C=Cc2ccc([N+](=O)[O-])cc2)cc1	inactive
CCCCN1CC(COCc2ccccc2)OCCS1(=O)=O (stereo not given)	inactive
C[C@H](NC(=O)CC[C@H]1O[C@@H](n2ccc(=O)[nH]c2=O)[C@H](O)[C@@H]1O)c1cccc2ccccc12	inactive
O=C(NCc1cccnc1)Nc1ccccc1F	inactive
CC(C)CC[n+]1ccn(C2=C([O-])c3ccccc3C(=O)/C2=N\S(=O)(=O)c2ccccc2)c1	11.2 µM (active)
CCN(CC)C(=O)C1CCCN(Cc2cccc(Cl)c2)C1 (stereo not given)	inactive
O=C(COC(=O)c1ccncc1)c1ccccc1	inactive
O=C(COc1ccc(Br)cc1)OCC(=O)c1ccc[nH]1	inactive
CCCCN(C=O)c1c(CC)nc2c(OCc3ccccc3C(=O)OC)cccn12	inactive
Cc1cc(=O)oc2cc(OCC3CC(c4ccccc4Cl)=NO3)ccc12 (stereo not given)	0.447 µM (active)
CC[C@]1(O)C[C@@H]2CN(CCc3c([nH]c4ccccc34)[C@@](C(=O)OC)(c3cc4c(cc3OC)N(C)[C@H]3[C@@](O)(C(=O)OC)[C@H](OC(C)=O)[C@]5(CC)C=CCN6CC[C@]43[C@@H]65)C2)C1	0.0366 µM (active)
OC[C@@H]1CN(C2CCCC2)C[C@H](n2cnc3c(NC4CCC4)ncnc32)O1	inactive
CCc1cc(C(=O)N(CC)CC(=O)Nc2c(F)cccc2F)sc1C	inactive
COc1ccc2oc(=O)cc(-c3cc4ccccc4o3)c2c1	inactive

Compound	Potency
N#Cc1ccc(-c2ccc3nccn3c2)cc1	inactive
COC(=O)c1ccccc1NS(=O)(=O)c1ccc2[nH]c(=O)[nH]c2c1	inactive
O=C(Nc1ccc(OCCO)cc1)c1csc([C@H]2C[C@H](O)[C@@H](CO)O2)n1	inactive
O=[N+]([O-])c1ccc(CN2CC(N3CCC(c4ccccc4)CC3)CS2(=O)=O)cc1 (stereo not given)	inactive
O=C(COC(=O)Cc1ccc(Cl)cc1Cl)NCc1ccco1	inactive
Cc1nc(C(F)(F)F)ccc1C(=O)N1CCC1(C)C(=O)NS(=O)(=O)c1ccccc1Cl (stereo not given)	inactive
CCCCCn1nnnc1-c1nc2cc3ccccc3cc2[nH]c1=O	7.31 µM (active)
Cc1nc2c(OCc3ccc(Cl)cc3Cl)cccn2c1N(C)CC1CC1	14.6 µM (active)
COc1cc(C=O)ccc1Oc1nnnn1-c1ccccc1	inactive
Cc1cccc(NC(=O)C(C)SCc2ccccc2)c1 (stereo not given)	inactive
OCCC#Cc1ccc(N2C(c3ccsc3)=Cc3ccc(F)cc3C2c2c[nH]c3ccccc23)cc1 (stereo not given)	25.9 µM (active)
COC(=O)Cc1ccc(OC2(C)CCN(Cc3ccc4c(c3)OCCO4)C2)cc1 (stereo not given)	inactive
C[C@@H]1CC2=C(C(=O)OC(C)(C)O2)[C@@H](C2CC2)O1	inactive
C[C@H]1CN([C@@H](C)CO)C(=O)CCCn2nncc2CO[C@@H]1CN(C)Cc1ccc(Oc2ccccc2)cc1	inactive
COc1ccc(CCNC(=O)/C(C#N)=C2\N=C(NC(=O)c3cccs3)c3ccccc32)cc1	inactive
Cc1noc(C)c1-c1ccc(C(=O)NCc2ccncc2)c2occc12	inactive
CC(C)c1cc(C(=O)N(C)C2CCCN(Cc3ccccc3F)C2)n(C)n1 (stereo not given)	inactive
CC1=CC(C)(C)NC(=S)N1c1ccccc1	11.2 µM (active)
COc1cccc(OC)c1C(=O)N1CCN(Cc2ccccc2F)CC1	inactive
CCC(=O)N1Cc2cc(C(=O)NCc3cccc(F)c3)nc(-c3cccc(C4=CCCC4)c3)c2[C@H]1CCO	inactive
Clc1ccccc1Nc1nc(NCc2cccs2)nc2ccsc12	inactive
CN(NC(=O)c1ccccc1F)c1nc(C(F)(F)F)nc2ccccc12	0.206 µM (active)
O=C(CCCN1C(=O)C(c2ccccc2)Oc2cccnc21)Nc1ccccc1Br (stereo not given)	inactive
